Rows were chosen to be rich in hits. Some 1.4% of all compounds tested hit in one or more screens of this group.
ERK EGF inh = qHTS Assay for Inhibitors of the ERK Signaling Pathway using a Homogeneous Screening Assay; Stimulation with EGF | HEK293-V1b, EGF-stimulated phospho-ERK AlphaScreen | Potency, µM (doses to about 11.5 µM), hits mostly inhibitors | 0.41% of 130,000 active | AID 1454, 2008; further: nearly all actives have a fitted effect of over 55% in size
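Cell line HEK293 (stable V1b), low serum overnight. Pretreatment: compound 30 min, 37C. EGF 25 nM, 5 min. Detection: SureFire AlphaScreen, 5 h RT. AC50 via standard Hill equation.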
HTT aggregate = qHTS Multiplex Assay to Identify Dual Action Probes in a Cell Model of Huntington: Aggregate Formation (GFP); PC12 HttQ103-GFP aggregates, Acumen cytometry, 40 h; Potency, µM (top dose mostly 46.1 µM), most hits filed as inhibitors; 1.1% of 220,000 active; further: nearly all actives have a fitted effect of over 60% in size
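Using laser scanning cytometry, GFP-positive aggregates were counted after lysis of PC12 cells induced with 100 nM tebufenozide to express HTT exon 1 Q103–GFP. Compounds were tested in titration.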
HTT cytoprotect = qHTS Multiplex Assay to Identify Dual Action Probes in a Cell Model of Huntington: Cytoprotection (ATP); Potency, µM (series often up to 56.4 µM), usual class: activators; PC12 HTT-Q103 induced, cytoprotection, ATP luminescence, 40 h; 0.14% of 230,000 active; further: nearly all actives have a fitted effect of over 45% in size
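ATP quantification (ATPlite) reports survival of PC12 cells in which tebufenozide, 100 nM final, switches on Htt exon 1 with 103 glutamines linked to GFP; compounds are titrated.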
Hits are given with their value; [ ] = dose if it differs, or a comment. The call rests on the fitted dose curve; in most records, active means well fitted curve in the direction sought with a large enough effect; inconclusive means small, poorly fitted or top-dose-only effect, or another doubt; inactive means no such curve, though single readings can be large; an effect the other way counts as inactive or inconclusive.

What do the screens show for `O=C(Nc1ccccc1)N1CCC2(CC1)CCN(C(=O)c1cnccn1)CC2`?
ERK EGF inh: inactive; HTT cytoprotect: 3.5µM

Results for COc1ccc(N(C(=O)CCl)C(C(=O)NCCc2ccccc2)c2cccs2)cc1 (configuration not stated) ?
ERK EGF inh: inactive; HTT aggregate: 2.2µM; HTT cytoprotect: inactive[10 µM]

Results for C=CC1=C2C=C(C3CC3)N(Cc3ccco3)C=C2C(=O)C(C)(OC(=O)c2ccco2)C1=O (configuration not stated) ?
HTT cytoprotect: inactive[10 µM]

How did O=C(CN1C2=NCCN2c2ccccc21)c1ccc(Br)cc1 do in these assays?
HTT aggregate: inactive; HTT cytoprotect: inactive[10 µM]

Results for O=C(Oc1c(Cl)cc(Cl)c2cccnc12)c1cccc([N+](=O)[O-])c1 ?
ERK EGF inh: inactive; HTT aggregate: 2.8µM; HTT cytoprotect: inactive[10 µM]

Results for CCCCC(=O)N(C)C ?
HTT cytoprotect: inactive

What do the screens show for `Cc1nc(Nc2ccccc2)[nH]c(=O)c1CCC(C)C`?
HTT aggregate: inconclusive; HTT cytoprotect: inactive

Results for Cc1ccc(S(=O)(=O)NC(=O)c2ccccc2)cc1C(C)C ?
ERK EGF inh: inactive; HTT aggregate: inconclusive; HTT cytoprotect: 2.8µM

How did C=CC[n+]1c(/C=C2\C=Cc3cc(C)ccc3N2CC)ccc2ccccc21 do in these assays?
ERK EGF inh: 22µM; HTT aggregate: 3.2µM; HTT cytoprotect: inactive

How did COc1cccc2c1OCC(C(=O)O)C2 (configuration not stated) do in these assays?
ERK EGF inh: inactive; HTT aggregate: inactive[9.22 µM]; HTT cytoprotect: inactive[10 µM]

How did CC(C)(C)c1ccc(N/N=C(\C#N)S(=O)(=O)C(C)(C)C)cc1 do in these assays?
ERK EGF inh: inactive; HTT aggregate: inconclusive; HTT cytoprotect: inactive

What do the screens show for `CCCN(CCC)S(=O)(=O)c1ccc(C(=O)Nc2nnc(-c3cc(OC)cc(OC)c3)o2)cc1`?
HTT aggregate: 6.31µM; HTT cytoprotect: inactive[10 µM]

How did Cc1ccccc1NC(=O)c1cc(C(=O)c2cc(Cl)ccc2O)cn(-c2ccccc2C)c1=O do in these assays?
ERK EGF inh: inactive; HTT aggregate: 15.8µM; HTT cytoprotect: inactive[10 µM]

What do the screens show for `CC[C@@H]1OC(=O)[C@H](C)[C@H](O[C@@H]2C[C@](C)(OC)[C@H](O)[C@H](C)O2)[C@H](C)[C@H](O[C@@H]2O[C@@H](C)C[C@@H](N(C)C)[C@@H]2O)[C@](C)(O)C[C@H](C)C(=NOCOCCOC)[C@H](C)[C@H](O)[C@]1(C)O`?
ERK EGF inh: inactive; HTT aggregate: inactive; HTT cytoprotect: inactive

How did CC(C)C[C@@H](CC(=O)N[C@H](CC(=O)N[C@@H]1CCCC[C@H]1C(=O)N[C@H](CC(=O)N[C@@H](CCC(=O)O)CC(=O)O)CC(C)C)C(C)C)NC(=O)[C@@H]1CNCC[C@H]1N do in these assays?
ERK EGF inh: inactive; HTT cytoprotect: inactive[1.9 µM]

Results for NC[C@H](O)C1CCCCCCC1 ?
HTT cytoprotect: inactive[1.9 µM]

How did CCC(NC(=O)Nc1nnc(C(F)(F)F)s1)(C(F)(F)F)C(F)(F)F do in these assays?
HTT aggregate: 1.6µM; HTT cytoprotect: inactive

What do the screens show for `COc1ccccc1-c1nnc(NC(=O)c2ccc(S(=O)(=O)N(C)C)cc2)o1`?
HTT aggregate: inactive[9.22 µM]; HTT cytoprotect: inactive

How did Cc1cccc(CNc2cc(-c3cccc(C#N)c3)ncn2)c1 do in these assays?
ERK EGF inh: inactive; HTT cytoprotect: inactive

What do the screens show for `CC(C)c1nc(N2CCN(C(=O)c3ccccc3)CC2)c(C#N)c2c1COC(C)(C)C2`?
HTT aggregate: 14µM; HTT cytoprotect: inactive

Results for COC(=O)NC(c1ccco1)[C@@]1(C(=O)OC)CCCC1=O (some centres not stated) ?
HTT cytoprotect: inactive[10 µM]

How did COCCNC(=O)CN(C(=O)CCC(=O)Nc1ccccn1)c1ccc(F)cc1 do in these assays?
HTT aggregate: inactive; HTT cytoprotect: inactive

Results for CCc1nnc(NC(=O)c2ccc(S(=O)(=O)N(CCOC)CCOC)cc2)o1 ?
HTT aggregate: inactive; HTT cytoprotect: inactive

How did COc1ccc2[nH]cc(CCNc3ccnc(-c4cccc(NS(C)(=O)=O)c4)n3)c2c1 do in these assays?
ERK EGF inh: inactive; HTT cytoprotect: inactive

Results for O=C(Nc1ccc(Cl)cc1)N1CCN(c2ccc3nnc(-c4ccc(F)cc4)n3n2)CC1 ?
HTT aggregate: 22µM; HTT cytoprotect: inactive[10 µM]

Results for Cc1cnc(CNc2cc(-c3ccc4c(c3)OCO4)ncn2)cn1 ?
HTT cytoprotect: inactive

What do the screens show for `CCc1oc2ccccc2c1C(=O)c1cc(I)c(O)c(I)c1`?
HTT aggregate: inactive; HTT cytoprotect: inactive

Results for Cc1[nH]n(-c2cccc3ccccc23)c(=O)c1/C=N/NC(=O)c1cccc([N+](=O)[O-])c1 ?
ERK EGF inh: inactive; HTT aggregate: 10µM; HTT cytoprotect: inactive[10 µM]

Results for Fc1ccc(-c2nnc(CN3CCC(c4nc5ccccc5s4)CC3)o2)cc1 ?
HTT aggregate: 11µM; HTT cytoprotect: inactive

Results for O=C(Oc1ccc(Cl)c2cccnc12)c1cccc([N+](=O)[O-])c1 ?
ERK EGF inh: inactive; HTT aggregate: inactive; HTT cytoprotect: inactive[10 µM]

How did CCCCN(CC)S(=O)(=O)c1ccc(C(=O)Nc2nnc(-c3ccccc3Cl)o2)cc1 do in these assays?
HTT aggregate: 10µM; HTT cytoprotect: inactive[10 µM]

Results for C[C@@H]1C[C@@]2(C)Oc3ccccc3[C@H]3OC[C@]1(COC(=O)Nc1ccccc1)[C@@H](C)[C@@H]32 ?
HTT cytoprotect: inactive

What do the screens show for `CC1=CC(C)(C)N(S(=O)(=O)c2ccc(F)cc2)c2ccccc21`?
HTT aggregate: inactive; HTT cytoprotect: inactive

How did CCn1c(=O)c(C(=O)Nc2ccsc2C(=O)OC)c(O)c2ccccc21 do in these assays?
ERK EGF inh: inactive; HTT aggregate: 7.1µM; HTT cytoprotect: inconclusive

How did CC1(C)CC[C@]2(C(=O)O)C(O)C[C@@]3(C)C(=CCC4[C@@]5(C)CCC(O)C(C)(C)C5CC[C@@]43C)C2C1 (some centres not stated) do in these assays?
ERK EGF inh: inactive

What do the screens show for `CCCn1c(C)nc2c(NC3CCN(Cc4ccccc4)C3)nc(C)nc21` (configuration not stated)?
ERK EGF inh: inactive; HTT cytoprotect: inactive

How did N=c1ccn(Cc2ccc(Cl)cc2Cl)cc1 do in these assays?
HTT aggregate: 7.1µM; HTT cytoprotect: inactive

How did O=C(CSc1ccc(F)cc1)N1CCC(c2nc3ccccc3s2)CC1 do in these assays?
HTT aggregate: inactive; HTT cytoprotect: inactive

Results for CCN1C(C)=C(C(=O)OC)C(c2ccccc2)N2C(=O)[C@@]3(C(=O)OC)O[C@@]12C1C(=O)N(c2ccccc2)C(=O)C13 (some centres not stated) ?
HTT cytoprotect: inactive[10 µM]

What do the screens show for `CCCC(=O)N1CCN(c2ccc(NC(=O)c3cc4ccccc4o3)cc2Cl)CC1`?
HTT aggregate: 11µM; HTT cytoprotect: inactive[10 µM]

What do the screens show for `COC(=O)c1ccc(NS(=O)(=O)c2cccc3cccnc23)cc1`?
HTT aggregate: inactive; HTT cytoprotect: inactive

How did Cc1cnc(CNc2ncnc3ccc(-c4c(C)noc4C)cc23)cn1 do in these assays?
HTT cytoprotect: inactive

How did CCCCCCCCNc1ncnc2ccccc12 do in these assays?
HTT cytoprotect: inactive

What do the screens show for `COC(=O)c1c(C)[nH]c(C=O)c1-c1ccccc1`?
ERK EGF inh: inactive; HTT aggregate: inactive[9.22 µM]; HTT cytoprotect: inactive[10 µM]

How did Cc1cccc[n+]1CCCCCCCCCC[n+]1ccccc1C do in these assays?
ERK EGF inh: inactive; HTT aggregate: inactive[9.22 µM]; HTT cytoprotect: inactive[10 µM]

Results for N=c1ccn(Cc2ccccc2Cl)cc1 ?
HTT aggregate: inconclusive; HTT cytoprotect: inactive

Compound activity from PubChem.
